PubChem BioAssay (Tox21)
Inconclusive results are not listed. The source made the active and inactive calls. Unless noted, calls come from the whole dose curve; as a rule, active = well fitted curve in the direction sought with a large enough effect in the repeat runs; inconclusive = weak or mixed curves; inactive = no such curve, though single readings can be large; an effect the other way counts as inactive or inconclusive.

Columns and labels:
[1] = qHTS assay to identify small molecule antagonists of the thyroid receptor (TR) signaling pathway (AID 743065); note: nearly all actives have a fitted effect of over 55% in size; note: potency is the fitted concentration of half-maximal effect
In short: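 Antagonism measured as loss of luciferase signal in GH3 cells stably carrying a TRE-luciferase reporter, co-treated with compound and T3 (1 nM final) for 23.5 h at 37 C. Viability was read in the same well by CellTiter-Fluor.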

[2] = test system: thyroid hormone receptor (rat, GH3 cells); test: qHTS assay to identify small molecule agonists of the thyroid receptor (TR) signaling pathway (AID 743066; calls by dose curve)
[3] = qHTS assay to identify small molecule antagonists of the estrogen receptor alpha (ER-alpha) signaling pathway - cell viability counter screen (AID 743074; calls by dose curve;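 note: HEK293 cells carrying ER-alpha-UAS-bla reporter stimulated with 17beta-estradiol; nearly all actives have a fitted effect of over 45% in size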)
[4] = biological target: Estrogen receptor (Homo sapiens) (UniProt P03372); test: qHTS assay to identify small molecule agonists of the estrogen receptor alpha (ER-alpha) signaling pathway (AID 743075; calls by dose curve;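 note: HEK293 GripTite cells with ER-alpha and UAS-driven beta-lactamase reporter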)
[5] = biological target: Estrogen receptor (Homo sapiens) (UniProt P03372); test: qHTS assay to identify small molecule agonists of the estrogen receptor alpha (ER-alpha) signaling pathway using the BG1 cell line (AID 743079); note: nearly all actives have a fitted effect of over 20% in size
[6] = qHTS assay to identify small molecule antagonists of the estrogen receptor alpha (ER-alpha) signaling pathway using the BG1 cell line (AID 743080; calls by dose curve;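 note: BG1 cells stimulated with 17beta-estradiol alongside compound; series mostly up to about 70 µM; nearly all actives have a fitted effect of over 25% in size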)
In short: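 Readout is ONE-Glo luminescence, taken 30 min at room temperature after reagent addition, preceded by a CellTiter-Fluor viability read; BG1-Luc-4E2 cells had received compound and 17beta-estradiol for 21.5 h at 37 C.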

[7] = qHTS assay to identify small molecule antagonists of the estrogen receptor alpha (ER-alpha) signaling pathway using the BG1 cell line - cell viability counter screen (AID 743081);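 note: compound given together with 17beta-estradiol as the ER stimulus; series mostly up to about 70 µM; nearly all actives have a fitted effect of over 45% in size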
Aromatase (Homo sapiens) = Aromatase (Homo sapiens) (UniProt P11511); test: qHTS assay to identify aromatase inhibitors (AID 743083); note: series mostly up to about 70 µM; nearly all actives have a fitted effect of over 55% in size
[8] = qHTS assay to identify aromatase inhibitors - cell viability counter screen (AID 743084);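 note: cells stimulated with testosterone during compound exposure; nearly all actives have a fitted effect of over 55% in size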
[9] = biological target: Aryl hydrocarbon receptor (Homo sapiens) (UniProt P35869); test: qHTS assay to identify small molecule that activate the aryl hydrocarbon receptor (AhR) signaling pathway (AID 743085);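 note: HG2L7.5c1 human HepG2 liver cells with stably integrated DRE-driven firefly reporter; series mostly up to about 70 µM; nearly all actives have a fitted effect of over 15% in size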
In short: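 24 h compound exposure, 37C, HepG2-derived HG2L7.5c1 cells with DRE-responsive luciferase. Readouts: fluorescence viability, then luminescence at room temperature after 30 min.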

[10] = qHTS assay to identify small molecule that activate the aryl hydrocarbon receptor (AhR) signaling pathway - cell viability counter screen (AID 743086);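 note: HepG2 liver cells carrying the AhR DRE luciferase reporter; series mostly up to about 70 µM; nearly all actives have a fitted effect of over 45% in size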
In short: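 Cytotoxicity counter screen: CellTiter-Fluor signal (30 min, 37 C) in 4000 HepG2 cells/well carrying the DRE-luciferase reporter, following 24 h compound exposure at 37 C.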

[11] = biological target: Peroxisome proliferator-activated receptor gamma (Homo sapiens) (UniProt P37231); test: qHTS assay to identify small molecule agonists of the peroxisome proliferator-activated receptor gamma (PPARg) signaling pathway (AID 743094; active = well fitted activation curve with a large enough effect in the signal ratio in the repeat runs, not every such curve was filed as active; the % refers to the signal ratio)
In short: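 Agonist activity was taken from a beta-lactamase reporter (FRET substrate, 1 h at room temperature) in HEK293H cells carrying a PPARg UAS-bla construct. Compounds in DMSO were incubated 17 h at 37C after a 5 h cell pre-incubation.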

[12] = qHTS assay to identify small molecule antagonists of the peroxisome proliferator-activated receptor gamma (PPARg) signaling pathway - cell viability counter screen (AID 743194); note: nearly all actives have a fitted effect of over 55% in size
In short: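 Viability was measured as CellTiter-Glo luminescence in GeneBLAzer PPARg UAS-bla HEK293H cells. These cells had been exposed 17 h at 37 C to compounds together with rosiglitazone at 50 nM final, with the beta-lactamase readout taken in the same wells.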

[13] = qHTS assay for small molecule agonists of the antioxidant response element (ARE) signaling pathway (AID 743202; active = well fitted activation curve with a large enough effect in the signal ratio in the repeat runs, not every such curve was filed as active; the % refers to the signal ratio)
In short: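 Beta-lactamase reporter activity, read as fluorescence intensity, reflects ARE/Nrf2 pathway induction in HepG2 cells after 16 h compound exposure at 37 C; substrate loading was 2 h at room temperature.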

[14] = qHTS assay for small molecule agonists of the antioxidant response element (ARE) signaling pathway - cell viability counter screen (AID 743203; calls by dose curve; note: nearly all actives have a fitted effect of over 55% in size)
In short: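 Viability counter screen: CellTiter-Glo luminescence, read after 30 min at room temperature, in ARE-bla HepG2 wells. Compound exposure lasted 16 h at 37C/5% CO2, following a 5 h pre-incubation of the cells after plating.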

[15] = qHTS assay for small molecule activators of the heat shock response signaling pathway - cell viability counter screen (AID 743209); note: nearly all actives have a fitted effect of over 50% in size
In short: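 Cytotoxicity counter screen run in the same wells as the heat-shock bla reporter assay: HeLa HSE-bla cells, 5 h compound exposure at 37 C, viability read by CellTiter-Glo luminescence.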

[16] = qHTS assay to identify small molecule agonists of the peroxisome proliferator-activated receptor delta (PPARd) signaling pathway - cell viability counter screen (AID 743211); note: nearly all actives have a fitted effect of over 55% in size
In short: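 Luminescent ATP viability assay (CellTiter-Glo, 30 min RT) in UAS-bla HEK293H cells carrying the PPAR delta reporter construct, 3000 cells/well, after a 17 h compound treatment at 37 C.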

[17] = biological target: Peroxisome proliferator-activated receptor gamma (Homo sapiens) (UniProt P37231); test: qHTS assay to identify small molecule antagonists of the peroxisome proliferator-activated receptor gamma (PPARg) signaling pathway (AID 743191; calls by dose curve; note: series mostly up to about 63 µM; nearly all actives have a fitted effect of over 30% in size)
In short: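 Beta-lactamase reporter under UAS control in HEK293H PPARg-bla cells; compound treatment 17 h at 37C. Read-out: fluorescence intensity after 1 h room-temperature incubation with LiveBLAzer B/G FRET substrate.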

[18] = qHTS assay for small molecule activators of the heat shock response signaling pathway (AID 743210; active = well fitted activation curve with a large enough effect in the signal ratio in the repeat runs, with a control signal flat, not every such curve was filed as active; the % refers to the signal ratio;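 note: HeLa cells with beta-lactamase reporter driven by heat shock elements; series mostly up to about 63 µM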)
In short: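 Fluorescence from a cleaved B/G FRET substrate (2.5 h, room temp) reports HSE-driven beta-lactamase in HeLa cells treated 5 h at 37 C with DMSO-dissolved compounds.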
% is set by controls: 0 for no effect and ±100 for the full control effect.

Sequence of Estrogen receptor (Homo sapiens) (P03372 whole entry, looked up): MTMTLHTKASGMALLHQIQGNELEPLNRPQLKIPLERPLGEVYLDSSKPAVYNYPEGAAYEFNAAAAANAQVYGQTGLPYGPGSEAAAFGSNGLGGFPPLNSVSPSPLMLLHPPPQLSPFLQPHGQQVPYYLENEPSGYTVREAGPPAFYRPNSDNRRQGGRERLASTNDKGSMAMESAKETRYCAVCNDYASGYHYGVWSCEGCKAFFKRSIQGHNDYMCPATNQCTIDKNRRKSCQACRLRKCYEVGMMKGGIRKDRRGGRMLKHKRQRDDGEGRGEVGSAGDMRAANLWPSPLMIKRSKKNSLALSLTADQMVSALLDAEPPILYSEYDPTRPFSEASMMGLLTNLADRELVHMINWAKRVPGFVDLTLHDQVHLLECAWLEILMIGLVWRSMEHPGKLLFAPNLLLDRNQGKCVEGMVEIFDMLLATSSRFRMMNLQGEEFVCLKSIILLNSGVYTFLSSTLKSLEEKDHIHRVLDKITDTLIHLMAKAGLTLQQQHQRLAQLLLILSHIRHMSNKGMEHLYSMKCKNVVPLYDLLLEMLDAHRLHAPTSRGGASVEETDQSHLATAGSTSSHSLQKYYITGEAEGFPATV
Sequence of Peroxisome proliferator-activated receptor gamma (Homo sapiens) (P37231 whole entry, looked up): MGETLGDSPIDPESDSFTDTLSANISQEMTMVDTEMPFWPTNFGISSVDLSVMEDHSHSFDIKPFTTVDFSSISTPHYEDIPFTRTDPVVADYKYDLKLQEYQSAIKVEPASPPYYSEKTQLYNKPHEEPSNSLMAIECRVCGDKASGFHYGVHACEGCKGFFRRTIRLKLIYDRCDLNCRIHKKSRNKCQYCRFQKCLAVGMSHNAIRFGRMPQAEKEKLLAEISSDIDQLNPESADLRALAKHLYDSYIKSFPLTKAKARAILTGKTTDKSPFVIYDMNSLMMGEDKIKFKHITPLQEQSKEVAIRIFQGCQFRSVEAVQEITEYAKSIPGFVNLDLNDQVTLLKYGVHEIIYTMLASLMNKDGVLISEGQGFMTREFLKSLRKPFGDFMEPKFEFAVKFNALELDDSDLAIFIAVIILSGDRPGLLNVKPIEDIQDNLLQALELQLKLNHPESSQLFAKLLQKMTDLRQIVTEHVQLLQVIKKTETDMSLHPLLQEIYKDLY
Sequence of Aromatase (Homo sapiens) (P11511 whole entry, looked up): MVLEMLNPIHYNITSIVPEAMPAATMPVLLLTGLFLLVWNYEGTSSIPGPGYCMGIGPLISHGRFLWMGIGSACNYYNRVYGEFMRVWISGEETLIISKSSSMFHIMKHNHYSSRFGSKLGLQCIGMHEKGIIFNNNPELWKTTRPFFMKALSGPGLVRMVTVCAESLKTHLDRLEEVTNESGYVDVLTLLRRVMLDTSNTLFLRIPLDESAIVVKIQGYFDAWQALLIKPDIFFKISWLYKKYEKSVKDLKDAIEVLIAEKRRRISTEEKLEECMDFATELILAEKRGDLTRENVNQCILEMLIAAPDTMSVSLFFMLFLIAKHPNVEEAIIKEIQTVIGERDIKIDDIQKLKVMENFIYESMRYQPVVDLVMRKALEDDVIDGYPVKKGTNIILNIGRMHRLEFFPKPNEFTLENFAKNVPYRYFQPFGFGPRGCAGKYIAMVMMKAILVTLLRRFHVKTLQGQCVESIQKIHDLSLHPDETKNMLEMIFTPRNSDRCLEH
Sequence of Aryl hydrocarbon receptor (Homo sapiens) (P35869 whole entry, looked up): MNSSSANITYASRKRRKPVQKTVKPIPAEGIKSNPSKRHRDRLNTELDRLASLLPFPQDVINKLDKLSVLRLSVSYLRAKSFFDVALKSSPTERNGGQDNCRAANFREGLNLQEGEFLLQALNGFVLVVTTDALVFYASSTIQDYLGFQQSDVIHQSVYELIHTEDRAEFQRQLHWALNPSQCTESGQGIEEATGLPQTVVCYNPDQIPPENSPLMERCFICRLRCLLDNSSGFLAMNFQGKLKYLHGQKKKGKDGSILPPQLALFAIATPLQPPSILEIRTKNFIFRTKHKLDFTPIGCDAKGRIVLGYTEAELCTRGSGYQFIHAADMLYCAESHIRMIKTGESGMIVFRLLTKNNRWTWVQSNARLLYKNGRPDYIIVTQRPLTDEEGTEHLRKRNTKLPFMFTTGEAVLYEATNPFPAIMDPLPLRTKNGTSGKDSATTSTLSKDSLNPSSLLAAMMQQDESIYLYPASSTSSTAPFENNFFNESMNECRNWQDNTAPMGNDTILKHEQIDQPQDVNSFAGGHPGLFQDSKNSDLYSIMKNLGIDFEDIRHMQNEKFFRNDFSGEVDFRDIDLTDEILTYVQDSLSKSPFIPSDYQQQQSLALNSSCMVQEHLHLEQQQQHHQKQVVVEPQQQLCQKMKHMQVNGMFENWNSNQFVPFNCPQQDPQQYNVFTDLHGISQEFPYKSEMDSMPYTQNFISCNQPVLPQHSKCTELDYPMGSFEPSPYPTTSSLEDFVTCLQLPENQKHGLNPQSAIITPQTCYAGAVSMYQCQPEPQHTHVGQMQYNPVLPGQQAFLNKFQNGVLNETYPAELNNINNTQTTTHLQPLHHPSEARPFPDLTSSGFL

C=COCC1CCC(COC=C)CC1 (stereo not drawn)
inactive: Potency [1] | outcome [2] | Potency [3] | Potency [4] | Potency [5] | Potency [6] | outcome [7] | outcome (Aromatase (Homo sapiens)) | Potency [8] | Potency [9] | Potency [10] | Potency [11] | outcome [12] | Potency [13] | outcome [14] | outcome [15] | outcome [16]

CC(=O)C1CCCCC1=O (stereo not drawn)
inactive: Potency [1] | outcome [2] | Potency [3] | Potency [4] | Potency [5] | outcome [7] | outcome (Aromatase (Homo sapiens)) | Potency [8] | Potency [9] | Potency [10] | Potency [11] | Potency [17] | outcome [12] | outcome [14] | outcome [15] | outcome [18] | outcome [16]

CNC(=O)Nc1ccc(Cl)c(Cl)c1
active: Potency [1] 30.6 µM
inactive: outcome [2] | Potency [3] | Potency [5] | outcome [7] | outcome (Aromatase (Homo sapiens)) | Potency [8] | Potency [10] | Potency [11] | outcome [12] | Potency [13] | outcome [14] | outcome [15] | outcome [18] | outcome [16]

C=CC(=O)OCCCl
inactive: Potency [1] | outcome [2] | Potency [3] | Potency [4] | Potency [5] | Potency [6] | outcome [7] | outcome (Aromatase (Homo sapiens)) | Potency [8] | Potency [10] | Potency [11] | Potency [17] | outcome [12] | Potency [13] | outcome [14] | outcome [15] | outcome [18] | outcome [16]

C=CCOCC(O)CO (stereo not drawn)
inactive: Potency [1] | outcome [2] | Potency [3] | Potency [4] | Potency [5] | outcome [7] | outcome (Aromatase (Homo sapiens)) | Potency [8] | Potency [10] | Potency [11] | Potency [17] | outcome [12] | Potency [13] | outcome [14] | outcome [15] | outcome [18] | outcome [16]

NC(N)=NCCN1CCCCCCC1
inactive: Potency [1] | outcome [2] | Potency [3] | Potency [6] | outcome [7] | outcome (Aromatase (Homo sapiens)) | Potency [8] | Potency [10] | activity change, negative = cytotoxicity [12] 6.29% [at 0.55 µM] | activation [13] 4.68% [at 0.756 µM] | viability change, negative = cytotoxic [14] -0.232% [at 0.756 µM] | activity change, negative = cytotoxicity [15] -20.4% [at 0.55 µM] | activation [18] -0.075% [at 0.55 µM] | activity change, negative = cytotoxicity [16] 8.58% [at 0.55 µM]

O=C(O)c1cn(C2CC2)c2cc(N3CCNCC3)c(F)cc2c1=O
inactive: Potency [1] | outcome [2] | Potency [3] | Potency [4] | Potency [5] | outcome [7] | Potency [8] | Potency [10] | Potency [11] | Potency [17] | outcome [12] | outcome [18] | outcome [16]

CCN1C=CN(C)C1C (stereo not drawn)
inactive: Potency [1] | outcome [2] | Potency [3] | Potency [4] | Potency [5] | Potency [6] | outcome [7] | outcome (Aromatase (Homo sapiens)) | Potency [8] | Potency [9] | Potency [10] | Potency [11] | outcome [12] | Potency [13] | outcome [14] | outcome [18] | outcome [16]

CCC(C(=O)NC(=O)NC(C)=O)c1ccccc1 (stereo not drawn)
inactive: Potency [1] | outcome [2] | Potency [3] | Potency [4] | Potency [5] | outcome (Aromatase (Homo sapiens)) | Potency [8] | Potency [10] | Potency [11] | Potency [17] | outcome [12] | Potency [13] | outcome [14] | outcome [15] | outcome [16]

CCCCCCC1CCC(=O)O1 (stereo not drawn)
inactive: Potency [1] | outcome [2] | Potency [3] | Potency [4] | Potency [5] | Potency [6] | outcome [7] | outcome (Aromatase (Homo sapiens)) | Potency [8] | Potency [10] | Potency [11] | outcome [12] | Potency [13] | outcome [14] | outcome [15] | outcome [18] | outcome [16]

COc1ccc2cc1Oc1cc3c(cc1OC)CC[N+](C)(C)[C@H]3Cc1ccc(cc1)Oc1c(OC)c(OC)cc3c1[C@@H](C2)[N+](C)(C)CC3
inactive: Potency [1] | outcome [2] | Potency [3] | Potency [4] | Potency [5] | outcome [7] | outcome (Aromatase (Homo sapiens)) | Potency [8] | Potency [9] | Potency [10] | Potency [11] | Potency [17] | outcome [15] | outcome [18] | outcome [16]

CC(C)NNC(=O)c1ccncc1
inactive: Potency [1] | outcome [2] | Potency [3] | Potency [6] | outcome [7] | outcome (Aromatase (Homo sapiens)) | Potency [8] | Potency [10] | Potency [11] | Potency [17] | outcome [12] | outcome [14] | outcome [15] | outcome [18] | outcome [16]

O=C(O)CNC(=O)c1ccc(CO)o1
inactive: Potency [1] | outcome [2] | Potency [3] | Potency [4] | Potency [5] | Potency [6] | outcome [7] | outcome (Aromatase (Homo sapiens)) | Potency [8] | Potency [9] | Potency [10] | Potency [11] | outcome [12] | outcome [14] | outcome [15] | outcome [18] | outcome [16]

CC(=O)c1cnccn1
inactive: Potency [1] | outcome [2] | Potency [3] | Potency [4] | Potency [5] | outcome [7] | outcome (Aromatase (Homo sapiens)) | Potency [8] | Potency [10] | Potency [11] | outcome [12] | outcome [14] | outcome [15] | outcome [18] | outcome [16]

C=CCCC(=O)O
inactive: Potency [1] | outcome [2] | Potency [3] | Potency [4] | outcome [7] | outcome (Aromatase (Homo sapiens)) | Potency [8] | Potency [9] | Potency [11] | Potency [17] | outcome [12] | Potency [13] | outcome [14] | outcome [15] | outcome [18] | outcome [16]
